Compound activity deposited in PubChem by The Scripps Research Institute Molecular Screening Center.
MOR-DOR inv ag = mu-delta opioid heterodimer inverse agonism; cell-based MOR-DOR heterodimer luminescence; P35372+P41143; inhibition, % at 9.3 µM; hit rate 0.21% among 340,000; in the data active means inhibition above about 22%, passing the limit was not always enough
Target sequence (P35372 whole entry, looked up): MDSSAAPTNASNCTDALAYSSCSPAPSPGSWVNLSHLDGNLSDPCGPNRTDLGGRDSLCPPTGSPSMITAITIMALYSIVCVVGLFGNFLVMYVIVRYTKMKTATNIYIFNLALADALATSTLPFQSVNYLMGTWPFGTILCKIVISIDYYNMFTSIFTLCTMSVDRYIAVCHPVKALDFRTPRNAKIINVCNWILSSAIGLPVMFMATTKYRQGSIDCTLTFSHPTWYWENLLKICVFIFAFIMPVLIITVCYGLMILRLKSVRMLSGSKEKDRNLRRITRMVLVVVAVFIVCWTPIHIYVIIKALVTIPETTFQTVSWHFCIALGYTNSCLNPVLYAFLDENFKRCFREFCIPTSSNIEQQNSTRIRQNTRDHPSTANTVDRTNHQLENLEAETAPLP
Target sequence (P41143 whole entry, looked up): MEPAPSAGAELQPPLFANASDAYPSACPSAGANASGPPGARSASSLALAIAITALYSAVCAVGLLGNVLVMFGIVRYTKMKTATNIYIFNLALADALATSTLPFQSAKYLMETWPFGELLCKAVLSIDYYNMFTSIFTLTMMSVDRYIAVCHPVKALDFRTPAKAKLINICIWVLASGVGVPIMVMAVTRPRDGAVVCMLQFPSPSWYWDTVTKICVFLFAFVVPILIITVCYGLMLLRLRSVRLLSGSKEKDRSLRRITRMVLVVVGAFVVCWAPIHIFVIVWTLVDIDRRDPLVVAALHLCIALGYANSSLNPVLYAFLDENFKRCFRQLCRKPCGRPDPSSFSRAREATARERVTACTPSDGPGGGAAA
HTR5A inv ctr = inverse agonist of human HTR5A in OPRM1-OPRD1 counter-screen; hit rate 0.083% among 340,000; P47898; HTR5A cell line, luminescence, inverse agonism; inhibition, % at 9.3 µM; in the data active means inhibition mostly above about 23%, no sharp cut-off; inactive means mostly below about 18%
MOR-DOR ag = OPRM1-OPRD1 heterodimerization agonism | cells, luminescence | activation, % at 9.3 µM | hit rate 0.3% among 340,000 | AID 504326; in the data active means activation above about 18%
HTR5A ag = activates human HTR5A in OPRM1-OPRD1 agonist counter-screen | P47898 | HTR5A agonist assay, luminescence, cell-based | activation, % at 9.3 µM | hit rate 0.61% among 340,000; in the data active means activation mostly above about 9.5%, no sharp cut-off; inactive means mostly below about 7.6%
OPRM1-D1 inv cf = OPRM1-OPRD1 heterodimer inverse agonism, confirmation; shares compounds with MOR-DOR inv ag; hit rate 20% among 580; inhibition, % at 9.3 µM; cells expressing OPRM1/OPRD1 heterodimer, luminescence; AID 504900; in the data active means inhibition above about 32%
HTR5A inv ctr2 = inverse agonist of human HTR5A in OPRM1-OPRD1 counter-screen; shares compounds with MOR-DOR inv ag; HTR5A-expressing cells, luminescence, inverse agonism; inhibition, % at 9.3 µM; 580 tested, under 10 active; AID 504914; call rule not given here
Each line names hits and unclear results; the compound was inactive in the other large screens (follow-up assays come after a bar, where shown). Sampled rows, rich in hits. Any-hit rate of the full collection: about 1.1%.

Cc1nn(CCC(=O)NNC(=S)Nc2ccc(F)cc2)c(C)c1Br	MOR-DOR inv ag 44 | OPRM1-D1 inv cf inactive | HTR5A inv ctr2 inactive
O=C1OCCN1C(=O)[C@H]1[C@H](c2ccc(Cl)cc2)C(c2ccc(F)cc2)=NN1c1ccccc1	none
CC(OC(=O)[C@@H](NC(=O)OCc1ccccc1)C(C)C)C(=O)Nc1ccc(N2CCOCC2)cc1 (stereo partly drawn)	none
COc1ccc(-c2ccc(SCC(=O)N3CCOCC3)nn2)cc1OC	none
O=C1Nc2ccc(F)cc2C12Nc1ccccc1-c1nnc(SCc3ccccc3F)nc1O2 (stereo not drawn)	MOR-DOR inv ag 69 | OPRM1-D1 inv cf 72 | HTR5A inv ctr2 inactive
CS(=O)(=O)c1ccc(Cl)c(NC(=O)C2CCN(S(=O)(=O)c3cccs3)CC2)c1	none
CCC(=O)Oc1ccc(C(=O)Nc2cccc(C(=O)NCC(C)C)c2)cc1	MOR-DOR inv ag 32 | OPRM1-D1 inv cf inactive | HTR5A inv ctr2 inactive
COC(=O)c1[nH]c(=O)c2ccccc2c1OCc1ccccc1	none
c1ccc(-c2nnc(N3CCN(c4ccccn4)CC3)c3ccccc23)cc1	none
CN(C)CC1CC/C(=C\c2ccc(O)cc2)C1=O (stereo not drawn)	MOR-DOR inv ag 41 | OPRM1-D1 inv cf inactive | HTR5A inv ctr2 inactive
COc1ccc(CNC(=O)C2CCCN2C(=O)NCc2ccccc2)cc1 (stereo not drawn)	none
CCCCC(=O)NC(=S)Nc1nnn(CCC)n1	MOR-DOR inv ag 37 | OPRM1-D1 inv cf inactive | HTR5A inv ctr2 inactive
Cc1cc(O)c(/C=N/Nc2ccc(Cl)cc2)c(=O)o1	MOR-DOR inv ag 46 | OPRM1-D1 inv cf inactive | HTR5A inv ctr2 inactive
NC1=NN(c2c(Cl)cc(Cl)cc2Cl)C(=O)C1	none
O=C1C(=O)N(CCCc2ccccc2)c2ccccc21	MOR-DOR inv ag 43.4 | OPRM1-D1 inv cf 90.3 | HTR5A inv ctr2 inactive
Cc1ccc2c(c1)C(=O)C(=O)N2CCCOc1ccccc1	none
O=C(COC(=O)c1cc2ccccc2oc1=O)c1cccc([N+](=O)[O-])c1	MOR-DOR inv ag 47 | OPRM1-D1 inv cf 46 | HTR5A inv ctr2 inactive
COc1ccc(CCNC(=O)CCNC(=O)N2CC(=O)Nc3ccccc32)cc1OC	none
Cc1cc(-c2ccc([N+](=O)[O-])cc2)cc(C)n1	none
FC(F)(F)c1cnc(NNC(=S)Nc2cccnc2)c(Cl)c1	MOR-DOR inv ag 66 | OPRM1-D1 inv cf 45 | HTR5A inv ctr2 inactive
Cc1ccc(C(=O)NCC(=O)OCC(=O)c2ccc(C)c([N+](=O)[O-])c2)cc1	MOR-DOR inv ag 51 | OPRM1-D1 inv cf 42 | HTR5A inv ctr2 inactive
Cc1nnsc1C(=O)NNc1ccc(C(C)(C)C)cc1	MOR-DOR inv ag 77 | OPRM1-D1 inv cf inactive | HTR5A inv ctr2 inactive
O=C(CCc1nnc2ccc(NCc3ccccc3Cl)nn12)NC1CCCCC1	none
Fc1ccc(NC(=S)Nc2nccs2)cc1	MOR-DOR inv ag 29 | OPRM1-D1 inv cf inactive | HTR5A inv ctr2 inactive
O=C(CC1(O)C(=O)Nc2cc(Cl)cc(Cl)c21)c1ccncc1 (stereo not drawn)	MOR-DOR inv ag 28.8 | OPRM1-D1 inv cf inactive | HTR5A inv ctr2 inactive
O=C(CC1(O)C(=O)Nc2ccccc21)c1cccnc1 (stereo not drawn)	MOR-DOR inv ag 52 | OPRM1-D1 inv cf inactive | HTR5A inv ctr2 inactive
COc1cc2cc(CCCO)oc(=O)c2cc1OC	none
Cc1cc(C(=O)NNc2ccc(F)cc2)no1	MOR-DOR inv ag 36 | OPRM1-D1 inv cf inactive | HTR5A inv ctr2 inactive
COc1cccc(-c2sc3ccc(OC)cc3c2-c2ccc(OCCN3CCCC3)cc2)c1	none
CC(=O)N(/N=C1\Sc2ccccc2C1=O)c1ccccc1C	MOR-DOR inv ag 51 | OPRM1-D1 inv cf inactive | HTR5A inv ctr2 inactive
CCCn1c(=O)n(C)c(=O)c2c(SCC(=O)Nc3cc(C)on3)nc(C(C)(C)C)nc21	none
O=C1C=C(N2CCOCC2)c2ccccc2C1=O	none
S=C(Nc1ccccc1)Nc1nccs1	MOR-DOR inv ag 33 | OPRM1-D1 inv cf inactive | HTR5A inv ctr2 inactive
COc1ccc(-n2cc(-c3ccccc3)c3c(=O)[nH]cnc32)cc1	none
Cn1c(=O)[nH]c(=O)c2c1nc(N1CCNCC1)n2Cc1ccccc1	none
Cc1cccc(C)c1OCC(=O)OC/C(O)=C(\C#N)c1nc2ccccc2[nH]1	none
